Assay results from PubChem BioAssay.
Activity calls are given as the source filed them.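 Rule for the calls: active = inhibition above 20% together with a positive visual image hit; inconclusive = visual image hit but inhibition not above 20%; inactive = no visual image hit.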

Assay: inhibitors of TNFa-induced NFkB p65 translocation, primary screen, imaging, HUVEC, MLSMR starter and 10KST1 sets (AID 438);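 note: compound added about 3h40 before a 20 min TNFalpha stimulation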;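 for inhibition: signal is the nuclear over cytoplasmic p65 intensity ratio per well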
Conditions: HUVEC TNFa-induced p65 nuclear translocation; cell count: measured here: nuclei count (cytotoxicity indicator), at 2.08 µM; inhibition: at 2 µM, stronger effect = higher value, 0% TNFa-plus-vehicle, 100% no-TNFa wells

What does the source list for `COc1ccc(C)cc1NC(=O)CN1CCN(S(=O)(=O)c2ccc(Cl)cc2)CC1`?
inhibition: -1.5% (inactive); cell count: 409

Which inhibition does the source give for `COc1cccc(C(=O)Nc2c(C(N)=O)oc3ccccc23)c1` here?
Its inhibition is -14.6% (inactive).

What about the cell count of the same compound?
The cell count was 702.

Which results are given for `O=C(CC(Cc1ccccc1)C(=O)O)NCCc1ccc2c(c1)OCO2` (stereo not given)?
cell count: 775; inhibition: -6.3% (inactive)

What does the source list for `CC(=O)c1cccc(NC(=O)CCNS(=O)(=O)c2cccc3nsnc23)c1`?
cell count: 439; inhibition: -3.5% (inactive)

For `COc1ccc(-n2c(=O)cc(N3CCN(Cc4ccccc4)CC3)[nH]c2=O)cc1`, which cell count is on record?
The cell count was 672.

What about the inhibition of the same compound?
Its inhibition is -2.4% (inactive).

Which results are given for `Cc1cc(N2C(=O)C(O)=C(C(=O)c3ccc(C)o3)C2c2cccs2)no1` (stereo not given)?
cell count: 257; inhibition: -3.6% (inactive)

With `COC(=O)C1=C(C)NC(C)=C(C(=O)OC)C1C(=O)OC1CCCCC1=O` (stereo not given) as the compound, how does the cell count read?
The cell count was 487.

And the inhibition?
Its inhibition is 8.7% (inactive).

Which results are given for `O=C(Cc1cccs1)Nc1ccccc1NC(=O)Cc1cccs1`?
inhibition: -1.4% (inactive); cell count: 323

Which results are given for `CCOC(=O)c1cc2c(=O)n3ccccc3nc2n(CCCOC)c1=NC(=O)C(C)(C)C`?
inhibition: 2.6% (inactive); cell count: 656

With `CCOC(=O)c1cc(-c2ccco2)nc2c1c(C)nn2CCC#N` as the compound, how does the inhibition read?
Its inhibition is -10.8% (inactive).

What about the cell count of the same compound?
The cell count was 590.

Which results are given for `Cc1cc(C)c(C#N)c(SCC(=O)Nc2ccc(S(=O)(=O)Nc3onc(C)c3C)cc2)n1`?
cell count: 607; inhibition: 2.9% (inactive)

What does the source list for `O=c1c2nnn(Cc3ccc(Cl)cc3)c2ncn1Cc1ccc(F)cc1`?
cell count: 608; inhibition: -7.9% (inactive)

For `Cc1ccc2c(c1)CCCN2C(=O)C1CCCO1` (stereo not given), which cell count is on record?
Its cell count is 354.

And the inhibition?
Its inhibition is -6.4% (inactive).

Which cell count does the source give for `CC1(C)NC(=O)N(CC(O)COc2ccc(-c3ccccc3)cc2)C1=O` (stereo not given) here?
Its cell count is 260.

And the inhibition?
The inhibition was -0.5% (inactive).

Which results are given for `CS(=O)(=O)NCc1nnc(SCC(=O)NC2CCCCC2)n1-c1ccc(F)cc1`?
inhibition: -5.5% (inactive); cell count: 820

For `O=C(NCC1CCCO1)c1cccc(N2C(=O)C3C4C=CC(C4)C3C2=O)c1` (stereo not given), which inhibition is on record?
The inhibition was 8.8% (inactive).

What about the cell count of the same compound?
The cell count was 628.

What does the source list for `CC(=O)Nc1cccc(NC(=O)C2CCCN2C(=O)Nc2ccc(C)cc2)c1` (stereo not given)?
cell count: 789; inhibition: -3.2% (inactive)

Which results are given for `COc1cccc(CN=CC2=C(O)CC(C)(C)CC2=O)c1OC`?
cell count: 326; inhibition: -18.3% (inactive)

Which cell count does the source give for `COC(=O)Cn1c(CN2CCOCC2)nc2c1c(=O)n(C)c(=O)n2C` here?
The cell count was 666.

And the inhibition?
The inhibition was -18.4% (inactive).

For `O=C(O)c1[nH]c2ccc(Cl)cc2c1CC(=O)N1CCN(C(=O)c2ccco2)CC1`, which inhibition is on record?
Its inhibition is -0.5% (inactive).

What about the cell count of the same compound?
The cell count was 374.

What does the source list for `CC1CCN(c2oc(-c3cccc4ccccc34)nc2C#N)CC1`?
inhibition: -8.2% (inactive); cell count: 610

For `Cc1ccc(S(=O)(=O)N2CCN(C(=O)CSC3CCCC3)CC2)c(C)c1`, which inhibition is on record?
The inhibition was 3.7% (inactive).

And the cell count?
The cell count was 318.

Which cell count does the source give for `CCOC(=O)c1sc2nc(SCC#N)n(CCCN3CCCC3=O)c(=O)c2c1C` here?
Its cell count is 399.

And the inhibition?
Its inhibition is 3.4% (inactive).

What does the source list for `COc1cc(C(Nc2ccc3c(c2)OCO3)C(=O)NC2CCCCC2)cc(OC)c1OC` (stereo not given)?
inhibition: -10.7% (inactive); cell count: 835

With `Cc1cc2c(cc(C(=O)OCC(=O)NCc3cccs3)n2C(C)C)o1` as the compound, how does the cell count read?
Its cell count is 379.

And the inhibition?
Its inhibition is 9.9% (inactive).

Which cell count does the source give for `O=C(CSc1nc2ccccc2nc1SCC(=O)N1CCOCC1)N1CCOCC1` here?
The cell count was 473.

What about the inhibition of the same compound?
The inhibition was 7.6% (inactive).

For `Cc1onc(-c2ccccc2Cl)c1C(=O)Nc1cnn(Cc2ccccc2)c1`, which inhibition is on record?
The inhibition was 1.1% (inactive).

And the cell count?
The cell count was 545.

For `CC(NC(=O)c1ccco1)c1ccc2c(c1)OCCO2` (stereo not given), which cell count is on record?
The cell count was 418.

What about the inhibition of the same compound?
The inhibition was 9.3% (inactive).

Which inhibition does the source give for `Cc1nc2ccccc2n1CCC(=O)Nc1cccc(F)c1` here?
The inhibition was -4.8% (inactive).

What about the cell count of the same compound?
The cell count was 606.

Which cell count does the source give for `O=C(NC1CCCCCC1)C1CCCN(S(=O)(=O)c2cccs2)C1` (stereo not given) here?
The cell count was 714.

What about the inhibition of the same compound?
The inhibition was -6.2% (inactive).

What does the source list for `COc1ccc(CC(=O)OCn2nnc3ccccc3c2=O)cc1`?
cell count: 423; inhibition: -7% (inactive)

For `CCCNC(=O)Nc1ccccc1C(=O)Nc1ccc(OC)cc1`, which inhibition is on record?
Its inhibition is 8.1% (inactive).

And the cell count?
Its cell count is 351.

With `CCSc1nnc(N2C(=O)CC(c3ccsc3)C3=C2CC(C)(C)CC3=O)s1` (stereo not given) as the compound, how does the inhibition read?
Its inhibition is 0% (inactive).

What about the cell count of the same compound?
Its cell count is 558.

For `COc1ccccc1-n1c(SCC(=O)Nc2ccc3c(c2)OCO3)nc2c(c1=O)SCC2`, which cell count is on record?
The cell count was 324.

And the inhibition?
Its inhibition is -4.6% (inactive).

For `COc1ccc(S(=O)(=O)Cc2ccc(C(=O)N3CCOCC3)o2)cc1`, which cell count is on record?
The cell count was 551.

What about the inhibition of the same compound?
The inhibition was -0.2% (inactive).

With `Cc1ccc(S(=O)(=O)NCCSc2nnnn2-c2ccc(C(N)=O)cc2)cc1` as the compound, how does the cell count read?
The cell count was 650.

And the inhibition?
The inhibition was -2.6% (inactive).

For `O=C(c1cccc(C(=O)N2CCN(c3ccc(F)cc3)CC2)c1)N1CCN(c2ccc(F)cc2)CC1`, which cell count is on record?
The cell count was 692.

What about the inhibition of the same compound?
The inhibition was 1.5% (inactive).

What does the source list for `CCOCCCNC(=O)c1cc2sc(Cl)cc2n1CC`?
inhibition: 17.9% (inactive); cell count: 449

Which inhibition does the source give for `CCOc1ccc(NC(=O)CN2CCN(CC(=O)c3ccc(OCC)cc3)CC2)cc1` here?
The inhibition was 2.1% (inactive).

What about the cell count of the same compound?
The cell count was 418.

What does the source list for `CC1CCCC(N2CCN(C(=O)c3ccc(F)cc3)CC2)C1` (stereo not given)?
inhibition: -1.3% (inactive); cell count: 625
